From PubChem BioAssay AID1259349 (Broad Institute, 2017)
“And” between values parts separate entries of the source, which are not always exact repeats. Equal values may be shown once. The whole screen tested about 17,000 compounds, of which about 1,100 (6.5%) were called active.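 How the source made its calls: active means z-score of -3 or lower, meaning strong loss of probe binding signal; inactive means the rest.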 This excerpt belongs to a sample that is enriched for actives. Some structures have more than one record in an assay (separate samples or runs), and their calls can disagree.

Biological target: Insulin-degrading enzyme (Homo sapiens) (UniProt P14735)
Sequence (P14735 42-1019 limits assumed): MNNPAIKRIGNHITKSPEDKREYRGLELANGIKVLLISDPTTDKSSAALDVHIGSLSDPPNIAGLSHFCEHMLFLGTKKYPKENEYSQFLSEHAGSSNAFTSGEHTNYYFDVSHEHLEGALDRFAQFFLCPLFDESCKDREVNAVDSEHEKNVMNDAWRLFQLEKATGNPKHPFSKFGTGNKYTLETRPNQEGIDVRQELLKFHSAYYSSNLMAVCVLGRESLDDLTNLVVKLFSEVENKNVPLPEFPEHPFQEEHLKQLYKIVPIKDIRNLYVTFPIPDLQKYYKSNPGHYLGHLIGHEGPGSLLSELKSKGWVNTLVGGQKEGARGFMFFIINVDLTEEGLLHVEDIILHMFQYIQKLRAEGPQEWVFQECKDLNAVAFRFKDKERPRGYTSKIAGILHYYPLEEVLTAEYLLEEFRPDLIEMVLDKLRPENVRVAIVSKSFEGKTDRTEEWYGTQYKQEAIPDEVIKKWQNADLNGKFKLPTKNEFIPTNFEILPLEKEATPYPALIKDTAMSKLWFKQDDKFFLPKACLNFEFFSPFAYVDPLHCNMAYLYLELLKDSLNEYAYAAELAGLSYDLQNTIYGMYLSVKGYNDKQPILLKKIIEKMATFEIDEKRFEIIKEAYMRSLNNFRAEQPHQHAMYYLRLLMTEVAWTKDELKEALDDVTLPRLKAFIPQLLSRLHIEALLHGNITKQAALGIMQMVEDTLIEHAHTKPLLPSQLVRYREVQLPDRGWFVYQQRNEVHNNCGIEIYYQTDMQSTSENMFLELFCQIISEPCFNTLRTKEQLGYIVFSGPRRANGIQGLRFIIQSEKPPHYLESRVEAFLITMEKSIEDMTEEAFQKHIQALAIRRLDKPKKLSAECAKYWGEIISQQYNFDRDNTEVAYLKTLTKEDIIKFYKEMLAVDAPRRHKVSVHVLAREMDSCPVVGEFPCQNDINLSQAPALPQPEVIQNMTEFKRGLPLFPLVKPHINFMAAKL
Experiment: displacers of FL-6b probe from IDE – biochemical, fluorescence anisotropy, probe displacement, primary screen (AID 1259349);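 further: His-tagged human IDE residues 42-1019 made in E. coli with 30 nM FL-6b probe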
Details: purified IDE, FL-6b probe fluorescence polarization; at 20 µM; stronger effect = lower value

| Compound | z-score |
| --- | --- |
| CO[C@H]1CN(C)C(=O)c2cc(NC(=O)C3CC3)ccc2OC[C@@H](C)N(Cc2cc(F)ccc2F)C[C@H]1C | -1.43 (inactive) |
| CCC(=O)N1CCCCN2[C@H](C1)[C@@H](c1ccc(-c3ccc(F)cc3)cc1)[C@@H]2CO | 1.91 (inactive) |
| CCCC#Cc1ccc([C@H]2[C@@H](CO)N3C(=O)CN(C(=O)c4ccncc4)C[C@@H]23)cc1 | 3.16 (inactive) |
| OC[C@@H]1[C@H](c2ccc(Br)cc2)[C@@H]2CN(Cc3ccccn3)CCCCN12 | 0.871 (inactive) |
| COCC(=O)N1CCCCN2[C@H](CO)[C@@H](c3ccc(-c4ccc(OC)cc4)cc3)[C@@H]2C1 | -2.67 (inactive) |
| COc1ccc(NC(=O)N2CC(=O)N3[C@H](CO)[C@@H](c4ccc(-c5ccc(C)cc5)cc4)[C@H]3C2)cc1 | -0.113 (inactive) |
| Cc1cccc(-c2ccc([C@@H]3[C@H](CO)N4CCCCN(Cc5ccncc5)C[C@@H]34)cc2)c1 | -5.19 (active) |
| O=C(c1ccccn1)N1CC2(C1)[C@@H](c1ccccc1)[C@@H](CO)N2C(=O)C1CCCCC1 | -4.56 (active) |
| O=C(c1cccc(F)c1)N1CC(=O)N2[C@H](C1)[C@@H](c1ccc(C#Cc3ccc(F)cc3)cc1)[C@@H]2CO | 2.4 (inactive) |
| O=C(C1CC1)N1CCCCN2[C@H](CO)[C@H](c3ccc(-c4cccc(F)c4)cc3)[C@H]2C1 | -6.38 (active) |
| CS(=O)(=O)Nc1ccc2c(c1)[C@@H]1C[C@H](CC(=O)NCc3cc(F)ccc3F)O[C@@H](CO)[C@@H]1O2 | -0.994 (inactive) |
| CO[C@@H]1CC[C@@H]2CCOc3ccc(C#N)cc3C(=O)N(C)[C@H](C)C(=O)N(C)C[C@@H]1O2 | 2.26 (inactive) |
| COCC#Cc1ccc([C@@H]2[C@@H](CO)N3C(=O)CN(C(=O)C4CCOCC4)C[C@@H]23)cc1 | 0.89 (inactive) |
| N#C[C@@H]1[C@@H](c2ccc(-c3ccccc3F)cc2)[C@@H](CO)N1C(=O)C1CC1 | -5.9 (active) |
| CNC[C@@H]1OCCCC[C@H](C)Oc2ccc(NC(=O)Nc3ccc(OC)cc3)cc2C(=O)N([C@H](C)CO)C[C@@H]1C | 1.03 (inactive) |
| C[C@@H]1CN([C@H](C)CO)C(=O)c2cc(NC(=O)Cc3ccccc3)ccc2O[C@@H](C)CCCCO[C@@H]1CN(C)Cc1ccncc1 | -1.57 (inactive) |
| O=C(c1ccc(F)cc1)N1CC(=O)N2[C@H](CO)[C@H](c3ccc(-c4ccccc4F)cc3)[C@@H]2C1 | 0.797 (inactive) |
| COc1ccc(-c2ccccc2[C@H]2[C@@H](CO)N(C(=O)c3cccnc3)[C@H]2C#N)cc1 | 0.00658 (inactive) |
| C[C@H]1CN([C@@H](C)CO)C(=O)CCCn2nncc2CO[C@H]1CN(C)S(=O)(=O)c1ccccc1C#N | -0.585 (inactive) |
| COc1ccc2c3c([nH]c2c1)[C@H](CO)N(C(=O)Nc1ccc(F)cc1)CC31CCN(CC2CCOCC2)CC1 | -0.0173 (inactive) |
| COc1cccc(S(=O)(=O)Nc2ccc3c(c2)[C@@H]2C[C@H](CC(=O)NC4CCCCC4)O[C@H](CO)[C@@H]2O3)c1 | 0.0301 (inactive) |
| CCCC#Cc1ccc([C@H]2[C@H]3CN(C(=O)c4cccnc4)CC(=O)N3[C@H]2CO)cc1 | 0.452 (inactive) |
| N#C[C@H]1[C@@H](c2ccccc2-c2ccccc2F)[C@@H](CO)N1C(=O)C1CCC1 | -0.535 (inactive) |
| O=C(CN1CCOCC1)N1CCCCN2[C@H](CO)[C@H](c3ccc(-c4ccccc4)cc3)[C@@H]2C1 | -0.341 (inactive) |

| Compound | z-score |
| --- | --- |
| CCC(=O)N1[C@@H](CO)[C@@H]2c3ccccc3N(C(=O)c3cnccn3)C[C@@H]21 | 1.18 (inactive) |
| OC[C@H]1[C@@H](c2ccc(C#Cc3ccccc3F)cc2)[C@H]2CN(CC3CCOCC3)CCCCN21 | 0.86 (inactive) |
| O=C(Nc1ccc(F)cc1)N1CCCCN2[C@H](CO)[C@H](c3ccc(C#Cc4ccccc4)cc3)[C@H]2C1 | -0.00774 (inactive) |
| Cc1cccc(-c2ccc([C@H]3[C@@H](CO)N4CCCCN(Cc5cncnc5)C[C@H]34)cc2)c1 | -5.22 (active) |
| COc1ccc2c3c([nH]c2c1)[C@H](CO)N(Cc1ccccc1Cl)CC31CN(C(=O)C2CC2)C1 | -4.06 (active) |
| N#C[C@@H]1[C@@H](c2ccc(-c3ccccc3)cc2)[C@@H](CO)N1C(=O)Cc1ccccc1 | 1.8 (inactive) |
| N#C[C@@H]1[C@H](c2ccccc2-c2ccccc2F)[C@@H](CO)N1C(=O)C1CCOCC1 | 3.52 (inactive) |
| Cn1cnc(S(=O)(=O)N2CCCCN3[C@@H](CO)[C@@H](c4ccc(C#CC5CCCC5)cc4)[C@@H]3C2)c1 | 1.81 (inactive) |
| CCNC(=O)c1cc2c(c(-c3cccc(-c4cncnc4)c3)n1)[C@H](CCO)N(C(C)=O)C2 | -0.344 (inactive) |
| CCCN1C[C@@H](C)[C@@H](OC)CN(C)C(=O)c2cc(NC(=O)C3CCC3)ccc2OC[C@H]1C | -0.201 (inactive) |
| COc1cccc(-c2ccc([C@@H]3[C@H]4CN(C(=O)c5cccnc5)CC(=O)N4[C@H]3CO)cc2)c1 | -6.37 (active) |
| CCCNC(=O)N1[C@@H]2CNC[C@H]1C2c1ccc(-c2cccc(C)c2)cc1 (stereo not given in full) | 0.449 (inactive) and -6.06 (active) |
| COc1ccccc1C#Cc1ccc([C@@H]2[C@@H](CO)N3CCCCN(S(C)(=O)=O)C[C@@H]23)cc1 | -10.2 (active) |
| O=C(C1CCCC1)N1[C@@H](CO)[C@@H](c2ccccc2)C12CN(Cc1ccc(F)cc1)C2 | 1.26 (inactive) |
| C/C=C/c1ccc([C@H]2[C@@H](CNC(=O)NC(C)C)N(C(=O)C3CCC3)[C@H]2CO)cc1 | 1.01 (inactive) |
| CN(C)C(=O)c1cccc(-c2ccc([C@H]3[C@@H](CO)N4C(=O)CN(C(=O)C5CC5)C[C@@H]34)cc2)c1 | 3.52 (inactive) |
| O=C(C1CCC1)N1CC(=O)N2[C@H](C1)[C@@H](c1ccc(-c3ccccc3F)cc1)[C@@H]2CO | -10.1 (active) |
| O=C(c1cnccn1)N1CC(=O)N2[C@H](C1)[C@@H](c1ccc(C#CC3CCCCC3)cc1)[C@@H]2CO | 4.43 (inactive) |
| CO[C@H]1CN(C)C(=O)c2cc(NC(=O)NC(C)C)ccc2OC[C@H](C)N(C(=O)CN(C)C)C[C@H]1C | -0.369 (inactive) |
| OC[C@H]1[C@H](c2ccc(-c3cccc(F)c3)cc2)[C@@H]2CN(Cc3cncnc3)CCCCN12 | 0.665 (inactive) |
| O=C(C1CCCCC1)N1CC(=O)N2[C@H](CO)[C@@H](c3ccc(-c4ccccc4F)cc3)[C@@H]2C1 | -3.81 (active) |
| CCS(=O)(=O)Nc1ccc2c(c1)C(=O)N(C)[C@H]1CC[C@H](CC(=O)N[C@@H]3CCN(Cc4ccccc4)C3)O[C@H]1CO2 | -0.74 (inactive) |
| CCS(=O)(=O)NCC[C@H]1CC[C@@H](NC(=O)Nc2cc(Cl)cc(Cl)c2)[C@@H](CO)O1 | 2.83 (inactive) |
| Cc1cccc(-c2ccccc2[C@@H]2[C@H](C#N)N(c3ncc(-c4ccccc4)s3)[C@H]2CO)c1 | 4.05 (inactive) |

| Compound | z-score |
| --- | --- |
| COc1ccc2c3c([nH]c2c1)[C@H](CO)N(Cc1ccc(F)cc1)CC31CCN(Cc2ccccn2)CC1 | -1.44 (inactive) |
| Cc1ccc(-c2ccc([C@H]3[C@H]4CN(S(=O)(=O)c5cccc(F)c5)CC(=O)N4[C@H]3CO)cc2)cc1 | 1.96 (inactive) |
| Cn1cnc(S(=O)(=O)N2C[C@@H]3N[C@H](C2)C3c2ccc(/C=C/c3ccccc3)cc2)c1 (stereo not given in full) | -1.85 (inactive) and -5.13 (active) |
| CC(=O)N1[C@@H](CO)[C@@H](c2ccccc2)[C@@H]1CN(C)C(=O)CN1CCOCC1 | 0.517 (inactive) |
| CCCC#Cc1ccc([C@H]2[C@H]3CN(C(=O)Nc4ccc(F)cc4)CC(=O)N3[C@H]2CO)cc1 | 3.77 (inactive) |
| O=C(C1CC1)N1CC(=O)N2[C@H](CO)[C@@H](c3ccc(-c4ccccc4F)cc3)[C@@H]2C1 | -6.21 (active) |
| N#C[C@@H]1[C@H](c2ccccc2-c2ccccc2F)[C@@H](CO)N1C(=O)c1ccccn1 | -0.079 (inactive) |
| CCCC#Cc1ccc([C@H]2[C@@H](CO)N3CCCCN(S(=O)(=O)CC)C[C@H]23)cc1 | 3.29 (inactive) |
| O=S(=O)(c1ccccc1)N1CCCCN2[C@H](C1)[C@H](c1ccc(-c3ccccc3)cc1)[C@@H]2CO | 2.36 (inactive) |
| CN(C)CC#Cc1ccc([C@H]2[C@H]3CN(S(=O)(=O)c4ccccc4F)CCCCN3[C@H]2CO)cc1 | 1.11 (inactive) |
| CCCNC(=O)N1CC(=O)N2[C@@H](CO)[C@H](c3ccc(-c4ccc(C)cc4)cc3)[C@@H]2C1 | -1.44 (inactive) |
| O=C(c1cccc(F)c1)N1CCCCN2[C@H](CO)[C@H](c3ccc(-c4ccncc4)cc3)[C@H]2C1 | 0.501 (inactive) |
| COc1cccc(C#Cc2ccc([C@H]3[C@@H](CO)N(C(=O)c4ccccn4)[C@H]3C#N)cc2)c1 | 0.995 (inactive) |
| C[C@H](NC(=O)C[C@@H]1C[C@@H]2c3cc(NS(=O)(=O)c4ccc(F)cc4)ccc3O[C@@H]2[C@@H](CO)O1)c1ccccc1 | -0.633 (inactive) |
| O=C1CNC[C@H]2[C@@H](c3ccc(C4=CCCC4)cc3)[C@@H](CO)N12 | 1.84 (inactive) |
| COCC(=O)N1[C@H](CO)[C@H](c2ccccc2-c2ccc(C)cc2)[C@@H]1C#N | 0.234 (inactive) |
| C[C@@H]1CN([C@@H](C)CO)C(=O)c2cc(-c3ccc(C#N)cc3)cnc2O[C@@H]1CN(C)Cc1cccnc1 | 0.499 (inactive) |
| Cc1ccccc1S(=O)(=O)N1C[C@H](O)COC[C@H]2O[C@H](CC(=O)N3CCCCC3)CC[C@@H]21 | -0.576 (inactive) |
| CN(C)C(=O)c1cccc(-c2ccc(C3[C@H]4CNC[C@@H]3N4C(=O)Nc3ccccc3F)cc2)c1 (stereo not given in full) | 1.08 (inactive) and 3.82 (inactive) |
| CC(=O)N1CC2(C1)[C@H](c1ccccc1)[C@@H](CO)N2C(=O)Cc1ccccc1 | -0.887 (inactive) |
| O=C(C1CC1)N1CCCCN2[C@H](C1)[C@@H](c1ccc(-c3cccc(F)c3)cc1)[C@@H]2CO | -3.66 (active) |
| COc1cccc(-c2ccc([C@@H]3[C@@H](C#N)N(C(=O)c4ccccn4)[C@H]3CO)cc2)c1 | -4.27 (active) |
